# Test results: the supplement of paper PMC4709259
# Where a name gives a salt, the structure may show the parent alone. ± gives the standard deviation.
# Tested on: Jurkat
# Test: cell count relative to DMSO control (fraction of control); higher = more cells (less growth inhibition)
# Conditions: 48 h
row,SMILES,cell count
1,CN1CCN2c3ncccc3Cc3ccccc3C2C1 (stereo unspecified) [Mirtazapine] (concentration: 25 µM),0.951 ± 0.02
2,NC(=O)N1c2ccccc2CC(=O)c2ccccc21 [Oxcarbazepine] (concentration: 25 µM),0.772 ± 0.15
3,Cc1ccc(/C(=C\CN2CCCC2)c2cccc(/C=C/C(=O)O)n2)cc1 [Acrivastine] (concentration: 5 µM),0.976 ± 0.12
4,CC[C@@]1(O)C(=O)OCc2c1cc1n(c2=O)Cc2cc3c(CN(C)C)c(O)ccc3nc2-1 [Topotecan·HCl] (concentration: 25 nM),0.199 ± 0.016
5,O=C(O)CCCCCCCC(=O)O [Azelaic Acid] (concentration: 25 µM),0.477 ± 0.081
6,COc1cc2ncnc(Nc3ccc(F)c(Cl)c3)c2cc1OCCCN1CCOCC1 [Gefitinib] (concentration: 2.5 µM),0.736 ± 0.11
7,COc1ccc2c3c1O[C@H]1C[C@@H](O)C=C[C@@]31CCN(C)C2 [Galantamine·HBr] (concentration: 25 µM),0.701 ± 0.14
8,CC(=O)OCC(=O)[C@@]1(O)CC[C@H]2[C@@H]3CCC4=CC(=O)CC[C@]4(C)[C@H]3[C@@H](O)C[C@@]21C [Hydrocortisone Acetate] (concentration: 25 µM),0.716 ± 0.12
9,NNCCc1ccccc1 [Phenelzine Sulfate] (concentration: 25 µM),0.882 ± 0.12
10,CN(C)C(=N)NC(=N)N [Metformin·HCl] (concentration: 25 µM),0.66 ± 0.18
11,CCCCc1ncc(/C=C(\Cc2cccs2)C(=O)O)n1Cc1ccc(C(=O)O)cc1 [Eprosartan Mesylate] (concentration: 25 µM),0.864 ± 0.071
12,NC[C@H]1O[C@H](O[C@H]2[C@H](O)[C@@H](O[C@H]3O[C@H](CO)[C@@H](O)[C@H](N)[C@H]3O)[C@H](N)C[C@@H]2N)[C@H](O)[C@@H](O)[C@@H]1O [Kanamycin Sulfate] (concentration: 25 µM),1.06 ± 0.08
13,CN(C)CCOC(=O)C(c1ccccc1)C1(O)CCCC1 (stereo unspecified) [Cyclopentolate] (concentration: 25 µM),0.596 ± 0.08
14,OC[C@H]1O[C@@H](O[C@@H]2[C@@H](CO)OC(O)(CO)[C@H]2O)[C@H](O)[C@@H](O)[C@H]1O (mixture of isomers) [Lactulose] (concentration: 25 µM),0.56 ± 0.15
15,C1N2CN3CN1CN(C2)C3 [Methenamine Hippurate] (concentration: 25 µM),0.89 ± 0.1
16,CN(C)CCCN1c2ccccc2CCc2ccccc21 [Imipramine·HCl] (concentration: 25 µM),0.525 ± 0.16
17,CC(=O)[C@]1(O)Cc2c(O)c3c(c(O)c2[C@@H](O[C@H]2C[C@H](N)[C@H](O)[C@H](C)O2)C1)C(=O)c1ccccc1C3=O [Idarubicin·HCl] (concentration: 25 nM),0.622 ± 0.11
18,NS(=O)(=O)c1cc2c(cc1Cl)NCNS2(=O)=O [Hydrochlorothiazide] (concentration: 25 µM),0.411 ± 0.088
19,CO[C@@]12[C@H](COC(N)=O)C3=C(C(=O)C(C)=C(N)C3=O)N1C[C@@H]1N[C@@H]12 [Mitomycin C] (concentration: 2.5 µM),0.257 ± 0.048
20,C[C@H]1COc2c(N3CCN(C)CC3)c(F)cc3c(=O)c(C(=O)O)cn1c23 [Levofloxacin·HCl] (concentration: 25 µM),0.904 ± 0.066
21,CC(C)n1c(/C=C/[C@H](O)C[C@H](O)CC(=O)O)c(-c2ccc(F)cc2)c2ccccc21 [Fluvastatin·Na] (concentration: 25 µM),0.492 ± 0.12
22,Cc1ccccc1C(=O)Nc1ccc(C(=O)N2CCCC(O)c3cc(Cl)ccc32)c(C)c1 (stereo unspecified) [Tolvaptan] (concentration: 25 µM),0.95 ± 0.028
23,O=C(O)CCc1nc(-c2ccccc2)c(-c2ccccc2)o1 [Oxaprozin] (concentration: 2.5 µM),1.03 ± 0.013
24,CC(C)[C@H](N)C(=O)OCC(CO)OCn1cnc2c(=O)[nH]c(N)nc21 (stereo partly specified) [Valganciclovir·HCl] (concentration: 25 µM),0.892 ± 0.099
25,CN1C(CCl)Nc2cc(Cl)c(S(N)(=O)=O)cc2S1(=O)=O (stereo unspecified) [Methyclothiazide] (concentration: 25 µM),0.633 ± 0.17
26,O=C1c2cccc3c2[C@H](CCC3)CN1[C@@H]1CN2CCC1CC2 [Palonosetron·HCl] (concentration: 25 µM),0.721 ± 0.022
